The record followed here is PubChem BioAssay (NCATS).

Experiment [1] addresses Phospholipid hydroperoxide glutathione peroxidase GPX4 (Homo sapiens) (UniProt P36969). The experiment in a line: Primary qHTS Assay for Inhibitors of Recombinant Selenoprotein Glutathione Peroxidase 4 (GPX4) (AID 1845192). Further: nearly all actives have a fitted effect of over 65% in size. On activity change, negative = inhibition: series mostly up to about 50 µM; on the % scale 0 is the no-effect control and ±100 the full control effect. Put shortly:
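GR-coupled assay: recombinant GPX4 preincubated 30 min with compound at room temperature; final 200 nM GPX4, 1 mM GSH, 0.5 mM cumene hydroperoxide, 0.5 mM NADPH, 100 nM GR, 0.01% BSA, pH 7.5 Tris. NADPH fluorescence (340/450 nm) read at 0 and 15 min.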
Background: qHTS replaces the single test concentration by a dilution series.

Experiment [2] deals with Luciferin 4-monooxygenase (Photinus pyralis) (UniProt P08659). The experiment can be described thus: Primary firefly luciferase (FLuc) qHTS assay for identification of artifact compounds. (AID 1845220). Further: nearly all actives have a fitted effect of over 60% in size.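 On activity change, negative = inhibition: series mostly up to about 54 µM; plate controls were DMSO vehicle for no effect and no enzyme for full effect.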 In outline: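 Enzymatic FLuc inhibition assay: compounds pre-exposed to luciferin/ATP (10 uM each) for 15 min, then purified P. pyralis enzyme at 10 nM added. Read-out: luminescence at 5 min.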

The nature of experiment [3]: Primary fluorescence-based thiol-reactive (MSTI) qHTS assay for identification of artifact compounds. (AID 1845221). Further: nearly all actives have a fitted effect of over 65% in size. Further: potency means the concentration at half of the fitted maximal effect.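 On activity change, negative = thiol reactive: series mostly up to about 54 µM; thiol-reactive compounds lower the probe fluorescence signal.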 In outline:
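Thiol-reactive compounds detected by quenching of 4 uM MSTI fluorescence (525/598 nm) after 1 h room-temperature dark incubation in PBS pH 7.4, 2% DMSO. qHTS titration; percent inhibition Hill-fitted against Acetyl-MSTI/MSTI controls.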

The target of experiment [4] is Glutathione peroxidase 1 (Homo sapiens) (UniProt P07203). The experiment can be described thus: Primary qHTS Assay for Inhibitors of Recombinant Selenoprotein Glutathione Peroxidase 1 (GPX1) (AID 1845191). Further: nearly all actives have a fitted effect of over 65% in size. Put shortly:
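GR-coupled assay: compounds preincubated 30 min at room temperature with GPX1, then reaction started with CHP; final 10 nM GPX1, 1 mM GSH, 0.5 mM CHP, 0.5 mM NADPH, 100 nM GR, 0.01% BSA, pH 7.5 Tris buffer. NADPH fluorescence (340/450 nm) read at 0 and 15 min.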

Values without a mark were called inactive. Records with an inconclusive call do not appear. Activity calls are given as the source filed them. The call rests on the fitted dose curve; in most records, active means well fitted curve in the direction sought with a large enough effect; inconclusive means small, poorly fitted or top-dose-only effect, or another doubt; inactive means no such curve, though single readings can be large; an effect the other way counts as inactive or inconclusive.

Sequence of Phospholipid hydroperoxide glutathione peroxidase GPX4 (Homo sapiens) (P36969 whole entry, looked up): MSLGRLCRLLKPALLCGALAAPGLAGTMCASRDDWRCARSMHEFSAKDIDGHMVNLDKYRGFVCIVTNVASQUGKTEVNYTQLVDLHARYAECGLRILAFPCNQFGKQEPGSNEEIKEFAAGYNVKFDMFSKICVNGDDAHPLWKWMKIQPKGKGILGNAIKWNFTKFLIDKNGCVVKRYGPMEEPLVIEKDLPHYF
Sequence of Glutathione peroxidase 1 (Homo sapiens) (P07203 whole entry, looked up): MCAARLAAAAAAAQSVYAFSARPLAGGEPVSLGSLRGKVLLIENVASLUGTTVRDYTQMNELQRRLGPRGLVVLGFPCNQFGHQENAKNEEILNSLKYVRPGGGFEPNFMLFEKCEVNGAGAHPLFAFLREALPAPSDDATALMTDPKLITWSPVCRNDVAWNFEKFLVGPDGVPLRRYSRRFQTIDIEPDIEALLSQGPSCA

In the case of `COc1cc(O)c2c(c1)C1(OC2=O)C(C)=CC(=O)C1O` (stereo unspecified), the Potency entry in experiment [1] and in experiment [2] was “inactive” in each case.
Regarding `O=C(NC1Cc2ccccc2N(C[C@@H](O)CO)C1=O)c1cc2cc(Cl)sc2[nH]1` (stereo partly specified), the Potency result in experiment [1], in experiment [2] and in experiment [3] was “inactive” each time.
For `OC[C@H]1O[C@@H](OC[C@H]2O[C@@H](OCc3ccccc3)[C@H](O)[C@@H](O)[C@@H]2O)[C@H](O)[C@@H](O)[C@@H]1O`, the Potency result in experiment [1] and in experiment [2] was “inactive” throughout.
In the case of `CN1CCN(C(=O)c2cc3cc(Cl)ccc3[nH]2)CC1`, the Potency result in experiment [1], in experiment [2] and in experiment [3] was “inactive” each time.
Take `CC1=C[C@@H]2[C@H]3[C@@H]4O[C@@](C)(CC[C@H]4O)[C@H]3CC(=O)[C@]23C(=O)N[C@@H](CC(C)C)[C@@H]3[C@@H]1C`: the Potency result in experiment [1] and in experiment [2] was “inactive” in each case.
Regarding `CC1C(=O)OCC2=CC[N+]3([O-])CCC(OC(=O)C(C)(O)C1(C)O)C23` (stereo unspecified), the Potency result in experiment [1] and in experiment [2] was “inactive” each time.
As for `C[C@@H]1O[C@@H](OC[C@H]2O[C@@H](OCc3ccccc3)[C@H](O)[C@@H](O)[C@@H]2O)[C@H](O)[C@H](O)[C@H]1O`, the Potency entry in experiment [1] and in experiment [2] was “inactive” in each case. In experiment [3], the Potency was 5190 nM (active).
In the case of `CN(C)CCC[C@]1(c2ccc(F)cc2)OCc2cc(C#N)ccc21`, the Potency entry in experiment [1], in experiment [2] and in experiment [3] was “inactive” in each case.
Turning to `CC(C)c1cc2c(c(O)c1O)[C@@]13CCCC(C)(C)C1[C@@H](O)[C@@H]2OC3=O` (stereo partly specified), the Potency result in experiment [4] is “inactive”. For the same molecule, in experiment [3], the Potency is 927 nM (active).
`C[C@@H]1O[C@@H](OC2C(O[C@H]3[C@H](O[C@H]4CC[C@@]5(C)C(CC[C@]6(C)C5CC=C5C7CC(C)(C)CC(O)[C@]7(C)CC[C@]56C)C4(C)C)O[C@H](C(=O)O)[C@@H](O)[C@@H]3O)OC(CO)C(O)C2O)[C@H](O)[C@H](O)[C@H]1O` (stereo partly specified): in experiment [1], the Potency entry was “inactive”. Further, the activity change, negative = inhibition in experiment [2] was 2.46% [at 11.6 µM]. In addition, the activity change, negative = thiol reactive in experiment [3] was 22.1% [at 11.5 µM].
With `N#CC1C(=O)N=C(c2cc(Cl)ccc2O)C=C1c1cc(OCc2ccccc2)cc(OCc2ccccc2)c1` (stereo unspecified), the Potency result in experiment [1], in experiment [2] and in experiment [3] was “inactive” each time.
As to `C=C[C@]1(C)C[C@@H](OC(=O)CSC2C[C@H]3CC[C@@H](C2)N3C)[C@]2(C)[C@H](C)CC[C@]3(CCC(=O)[C@H]32)[C@@H](C)[C@@H]1O` (stereo partly specified), the Potency result in experiment [4] and in experiment [3] was “inactive” throughout.
As for `CC1(C)C2CC[C@]3(C)C(C(=O)C=C4[C@H]5C[C@@](C)(C(=O)O)CC[C@]5(C)CC[C@]43C)[C@@]2(C)CC[C@@H]1O` (stereo partly specified), the Potency entry in experiment [1], in experiment [2] and in experiment [3] was “inactive” each time.
For the molecule `C=CC(C)(O)CCC1C(C)(O)CCC2C(C)(C)CCCC21C` (stereo unspecified), the Potency result in experiment [1], in experiment [2] and in experiment [3] was “inactive” throughout.
Consider `CC(=O)Nc1cccc2c1c(Sc1ccc(Cl)cc1)c(C)n2CC(=O)O`, for which the Potency entry in experiment [1] and in experiment [2] was “inactive” throughout.
Consider `CC1(C)[C@H]2C[C@H](C/C=C\CCCC(=O)O)[C@@H](NC(=O)c3csc4ccc(O)cc34)[C@@H]1C2`, for which the Potency entry in experiment [1], in experiment [2] and in experiment [3] was “inactive” in each case.
Regarding `C[C@H]1[C@H](C)CC[C@]2(C(=O)O)CC[C@]3(C(=O)O)C(=CCC4[C@@]5(C)CC[C@H](O[C@@H]6O[C@@H](C)[C@H](O)[C@@H](O)[C@H]6O)C(C)(C)C5CC[C@]43C)[C@H]12` (stereo partly specified), the Potency result in experiment [4], in experiment [2] and in experiment [3] was “inactive” each time.
On to `C=C(C)[C@@H]1CC[C@]2(C)CC[C@]3(C)C(CCC4[C@@]5(C)CC[C@H](O)C(C)(C)C5CC[C@]43C)C12` (stereo partly specified), for which the Potency result in experiment [1] and in experiment [2] was “inactive” throughout.
Take `COC(=O)C1C(O)CCC2CN3CCc4c([nH]c5ccccc45)C3CC21` (stereo unspecified): the Potency entry in experiment [1] and in experiment [2] was “inactive” in each case.
Take `CC1=CC2=C(C)C(=O)C(C)(O)C(O)C2CO1` (stereo unspecified): the Potency entry in experiment [1] and in experiment [2] was “inactive” in each case.
Regarding `C[C@@H]1CC[C@]2(C(=O)O[C@@H]3O[C@H](CO[C@@H]4O[C@H](CO)[C@@H](O[C@@H]5O[C@@H](C)[C@H](O)[C@@H](O)[C@H]5O)[C@H](O)[C@H]4O)[C@@H](O)[C@H](O)[C@H]3O)CC[C@]3(C)C(=CCC4[C@@]5(C)C[C@@H](O)[C@H](O)[C@@](C)(CO)C5CC[C@]43C)C2[C@H]1C` (stereo partly specified), the Potency entry in experiment [1] is “inactive”. Also, the activity change, negative = inhibition in experiment [2] is 3.24% [at 11.6 µM]. Further, the activity change, negative = thiol reactive in experiment [3] was 329% [at 11.5 µM].
As to `O=C(O)C1(c2ccc(-c3ccc(Cl)c(Cl)c3)c(F)c2)CC1`, the Potency result in experiment [4] and in experiment [3] was “inactive” in each case.
Consider `NC1=NC2(c3cc(NC(=O)c4ccc(F)cn4)ccc3F)COCC2CS1` (stereo unspecified), for which the Potency result in experiment [1], in experiment [2] and in experiment [3] was “inactive” in each case.
`C=C1CC[C@]2(C(=O)O[C@@H]3O[C@H](CO)[C@@H](O)[C@H](O)[C@H]3O)CC[C@]3(C)C(=CCC4[C@@]5(C)C[C@H](O)[C@@H](O[C@@H]6O[C@H](C(=O)O)[C@@H](O)[C@H](O)[C@H]6O)[C@](C)(C=O)C5CC[C@]43C)C2C1` (stereo partly specified): the Potency entry in experiment [1] is “inactive”. The outcome in experiment [2] was “inactive [at 11.6 µM]”. The activity change, negative = thiol reactive in experiment [3] is 113% [at 11.5 µM].
As to `CC1(C)CC[C@]2(C(=O)O)CC[C@]3(C)C(=CCC4[C@@]5(C)CC[C@H](O)C(C)(C)C5CC[C@]43C)C2C1` (stereo partly specified), the Potency result in experiment [1], in experiment [2] and in experiment [3] was “inactive” in each case.
Turning to `CC[C@@H](Nc1c(Nc2cccc(C(=O)N(C)C)c2O)c(=O)c1=O)c1ccc(C)o1`, the Potency result in experiment [4] and in experiment [2] was “inactive” throughout. The Potency in experiment [3] is 2380 nM (active).
In the case of `COc1cc(/C=C/c2ccccc2)c(C(=O)O)c(O)c1CC=C(C)C`, the Potency result in experiment [1] and in experiment [2] was “inactive” each time.
Take `COC(=O)[C@]1(Cc2ccc(O)c(CC=C(C)C)c2)OC(=O)C(O)=C1c1ccc(O)cc1`: the Potency entry in experiment [1] and in experiment [2] was “inactive” each time.
